AC50 and outcome data for 23 molecules are collected here from PubChem BioAssay (EPA / NIEHS).

Activity calls are given as the source filed them. How the source made its calls: active means hit-call score of the fitted dose curve at least 0.9, where 1 is the maximum; inactive means score below 0.9.

A short description of test [1]: APR_HepG2_NuclearSize_72hr: Apredica 72-hour HepG2 Assay for Nuclear Size (AID 2282925). The conditions noted are these: high-content imaging, actives raise or lower the signal. The method in brief:
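Read-out: nuclear diameter from Hoechst 33342 images (ArrayScan, 20x, six fields/well), via cell-cycle image analysis. HepG2 were dosed 0.39–200 uM for 72 hr in 0.5% DMSO. Bidirectional fit relative to DMSO.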

The nature of test [2]: ATG_CRE_CIS: Attagene CIS-FACTORIAL HepG2 Assay for human cAMP Responsive Element (CRE) binding protein 3 (AID 2282926). The following applies: HepG2 CRE cis-reporter, Attagene multiplexed mRNA; actives raise or lower the signal. The method in brief:
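Readout: fluorescently labelled reporter transcripts resolved by capillary electrophoresis after RT-PCR, taken 24 h post-dosing in transfected HepG2. Endogenous transcription factor activity drives each cis-element reporter; gain or loss of signal fitted relative to DMSO control.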

The target of test [3] is CCAAT/enhancer-binding protein beta (Homo sapiens) (UniProt P17676). The test is described as follows: ATG_C_EBP_CIS: Attagene CIS-FACTORIAL HepG2 Assay for human CCAAT/Enhancer Binding Protein (C/EBP) beta (AID 2282927). The conditions noted are these: HepG2 Attagene cis-factorial transcription factor reporter; actives raise or lower the signal. The method in brief:
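HepG2, transient MRTU transfection, 24 h treatment. RT-PCR plus CE fluorescence; DMSO negative control, bidirectional fit.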

A short description of test [4]: ATG_CMV_CIS: Attagene CIS-FACTORIAL HepG2 Assay for human CMV (Internal Marker) (AID 2282928).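 Further: endpoint acts as a background internal control marker rather than a target.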 The conditions noted are these: HepG2 CMV promoter reporter, transcription factor profiling; actives raise or lower the signal. The method in brief: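 Readout: fluorescent reporter cDNA fragments separated by capillary electrophoresis after RT-PCR and HpaI cut. Cells: HepG2 carrying transfected cis-promoter reporter constructs, dosed 24 h. Endpoint serves as background internal-marker control, fit bidirectionally versus DMSO.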

Test [5] can be described thus: ATG_DR4_LXR_CIS: Attagene CIS-FACTORIAL HepG2 Assay for human Liver X Receptor (LXR), DR4 submotif (AID 2282929). The following applies: HepG2 Attagene DR4 cis-reporter, mRNA transcription; actives raise or lower the signal. The method in brief:
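HepG2 cells transiently transfected with cis-promoter-driven multiplexed reporter units (DR4 element) were dosed for 24 h. Reporter mRNA was quantified by RT-PCR, fluorescent primer extension, HpaI digestion and capillary electrophoresis; bidirectional fitting versus DMSO baseline.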

Test [6] has as its target Aryl hydrocarbon receptor (Homo sapiens) (UniProt P35869). The test is described as follows: ATG_Ahr_CIS: Attagene CIS-FACTORIAL HepG2 Assay for human Aryl Hydrocarbon Receptor (Ahr) (AID 2282930). The conditions noted are these: HepG2 AhR cis-factorial reporter transcription; actives raise or lower the signal. The method in brief:
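Endogenous factor activity is tracked through cis-promoter reporter units transfected into HepG2 cells. Transcript levels at 24 h are read by fluorescent RT-PCR and capillary electrophoresis, with activity in either direction scored relative to DMSO.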

Test [7] in a line: ATG_AP_2_CIS: Attagene CIS-FACTORIAL HepG2 Assay for human Activator Protein 2 (AP-2) (AID 2282932). The conditions noted are these: HepG2 AP-2 cis-reporter, Attagene transcription factor profiling; actives raise or lower the signal. The method in brief: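 Liver-derived HepG2 line, cis-reporter system measuring endogenous factors; 24 h dosing; reporter mRNA detected by fluorescent RT-PCR and capillary electrophoresis.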

Test [8] has as its target Retinoic acid receptor alpha (Homo sapiens) (UniProt P10276). The test is described as follows: ATG_DR5_RAR_CIS: Attagene CIS-FACTORIAL HepG2 Assay for human Retinoic Acid Receptor Alpha (RARE), DR5 submotif (AID 2282934). The conditions noted are these: HepG2 Attagene cis-factorial RARE DR5 reporter, mRNA; actives raise or lower the signal. The method in brief:
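After 24 h of chemical exposure, transiently transfected HepG2 cells were lysed for total RNA; the DR5-regulated reporter transcript was quantified via RT-PCR and capillary electrophoresis, with activity fitted bidirectionally against DMSO.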

Test [9] can be described thus: ATG_BRE_CIS: Attagene CIS-FACTORIAL HepG2 Assay for human Bone Morphogenetic Protein (BMP) Response Element (BRE) (AID 2282933). The following applies: HepG2 BMP response element reporter, Attagene transcription factor profiling; actives raise or lower the signal. The method in brief: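 Transient MRTU transfection of human HepG2 liver cells; 24 h compound treatment; total RNA isolated, reverse-transcribed, PCR-amplified, 6-FAM labelled, HpaI-cut, capillary electrophoresis. DMSO = negative control/baseline, bidirectional fit.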

Chain of Retinoic acid receptor alpha (Homo sapiens) (P10276 whole entry, looked up): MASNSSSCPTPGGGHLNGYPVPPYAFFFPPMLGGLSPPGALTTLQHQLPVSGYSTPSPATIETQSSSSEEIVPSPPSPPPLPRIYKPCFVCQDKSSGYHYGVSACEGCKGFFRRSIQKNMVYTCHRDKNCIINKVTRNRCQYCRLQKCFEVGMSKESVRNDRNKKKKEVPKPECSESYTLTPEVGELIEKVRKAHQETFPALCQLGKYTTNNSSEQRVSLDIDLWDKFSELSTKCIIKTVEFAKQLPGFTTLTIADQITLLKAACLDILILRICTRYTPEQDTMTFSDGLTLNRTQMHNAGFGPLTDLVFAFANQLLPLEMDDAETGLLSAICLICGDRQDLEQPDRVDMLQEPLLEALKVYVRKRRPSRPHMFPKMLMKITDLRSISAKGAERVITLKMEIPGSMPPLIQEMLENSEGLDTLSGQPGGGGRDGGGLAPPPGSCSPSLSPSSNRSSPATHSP
Chain of CCAAT/enhancer-binding protein beta (Homo sapiens) (P17676 whole entry, looked up): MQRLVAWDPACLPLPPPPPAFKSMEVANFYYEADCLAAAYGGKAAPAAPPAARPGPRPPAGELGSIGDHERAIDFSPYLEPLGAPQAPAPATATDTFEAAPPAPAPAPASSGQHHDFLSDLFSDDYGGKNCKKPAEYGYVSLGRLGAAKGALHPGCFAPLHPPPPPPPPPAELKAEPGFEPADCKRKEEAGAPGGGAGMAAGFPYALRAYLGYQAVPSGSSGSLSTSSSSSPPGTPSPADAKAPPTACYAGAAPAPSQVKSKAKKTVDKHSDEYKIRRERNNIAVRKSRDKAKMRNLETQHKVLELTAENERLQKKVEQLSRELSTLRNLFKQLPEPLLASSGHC
Chain of Aryl hydrocarbon receptor (Homo sapiens) (P35869 whole entry, looked up): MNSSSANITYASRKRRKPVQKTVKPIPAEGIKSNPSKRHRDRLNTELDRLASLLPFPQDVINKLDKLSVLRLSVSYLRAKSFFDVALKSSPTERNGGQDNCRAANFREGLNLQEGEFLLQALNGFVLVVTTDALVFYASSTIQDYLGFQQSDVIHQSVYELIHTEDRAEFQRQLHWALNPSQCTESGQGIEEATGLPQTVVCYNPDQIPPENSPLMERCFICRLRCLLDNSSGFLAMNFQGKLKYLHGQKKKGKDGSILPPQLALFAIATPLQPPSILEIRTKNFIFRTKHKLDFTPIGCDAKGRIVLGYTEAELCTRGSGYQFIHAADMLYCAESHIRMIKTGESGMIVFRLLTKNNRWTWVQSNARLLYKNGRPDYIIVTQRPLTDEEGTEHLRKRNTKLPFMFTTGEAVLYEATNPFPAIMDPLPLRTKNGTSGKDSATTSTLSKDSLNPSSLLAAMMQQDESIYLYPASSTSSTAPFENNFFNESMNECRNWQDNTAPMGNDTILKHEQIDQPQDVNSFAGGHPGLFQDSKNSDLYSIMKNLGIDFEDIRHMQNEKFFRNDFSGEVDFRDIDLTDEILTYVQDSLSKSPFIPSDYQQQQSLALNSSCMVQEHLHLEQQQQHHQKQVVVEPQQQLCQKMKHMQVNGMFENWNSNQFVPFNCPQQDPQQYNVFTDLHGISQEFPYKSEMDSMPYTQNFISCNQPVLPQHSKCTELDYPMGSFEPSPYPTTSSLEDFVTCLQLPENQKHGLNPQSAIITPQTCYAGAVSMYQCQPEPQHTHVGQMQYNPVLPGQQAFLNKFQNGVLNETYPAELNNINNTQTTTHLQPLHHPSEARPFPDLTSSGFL

As to `COc1ccc(S(=O)(=O)N2C(=O)[C@@](c3ccccc3OC)(N3C[C@H](O)C[C@H]3C(=O)N(C)C)c3cc(Cl)ccc32)c(OC)c1`, the AC50 in [1] is 130 µM (active); in [2], 87.9 µM (active); in [5], 26.1 µM (active); in test [6], 29.9 µM (active). In addition, the result in [3], in [4] and in [7] was inactive.

Consider `C=CCOC(=O)c1ccccc1C(=O)OCC=C`, for which the call in [1], in test [2], in test [6], in test [7] and in [8] was inactive. For the same molecule, the results for the AC50 in test [3], in [4] and in test [5] were 26.4 µM (active), 26.2 µM (active) and 26.2 µM (active), respectively.

Turning to `CN1CCCC1=O`, the call in test [1], in test [2], in test [3], in test [4], in test [5] and in [6] was inactive. Moreover, the result in [7], in [9] and in test [8] was inactive.

In the case of `NS(=O)(=O)c1cc2c(cc1Cl)NCNS2(=O)=O`, the call in test [1], in [2], in test [3], in test [4], in test [5] and in [6] was inactive. Besides, the molecule was called inactive in test [7] and in [9].

Consider `CCCCCCCCCCO`, for which the molecule was classed as inactive in [1], in test [3], in test [4], in test [5], in [6] and in [7]. Also, the call in [8] was inactive. Also, the half-maximal activity concentration (AC50) in test [2] was 183 µM (active).

For the molecule `Nc1ccccc1N`, the molecule was classed as inactive in [1], in test [5] and in test [7]. The AC50 in test [2] was 72.5 µM (active); in [3], 54.2 µM (active); in test [4], 24.2 µM (active); in test [6], 1.41 µM (active); in test [9], 5.4 µM (active).

As to `CCCCN(CCCC)CCCC`, the call in [1], in [2], in test [3], in [4], in [5] and in test [6] was inactive. The outcome in [7] and in test [9] was inactive.

Regarding `Cc1ccc(C)c(C)c1`, the molecule was called inactive in [1], in test [2], in [3], in test [4], in test [5] and in test [6]. Further, the call in test [7], in [9] and in test [8] was inactive.

In the case of `NC(=O)Cn1c(=O)cc(CCN2CCN(c3nccc4sccc34)CC2)c2ccc(F)cc21`, the result in test [1], in [2], in [3], in test [5], in test [6] and in test [7] was inactive. Besides, the half-maximal activity concentration (AC50) in [4] is 100 µM (active).

For the molecule `COc1cc(/C=C/C(=O)CC(=O)/C=C/c2ccc(O)c(OC)c2)ccc1O`, the call in test [1], in [2], in test [3] and in test [9] was inactive. Besides, the AC50 in test [4] is 54.2 µM (active); in [5], 58.3 µM (active); in test [6], 55.2 µM (active); in test [7] it was 55.5 µM (active).

For `CCCCCCCC=O`, the call in test [1], in [2], in test [3], in [4], in [5] and in [6] was inactive. In addition, the call in test [7] and in [9] was inactive.

As for `Cc1cc(NC(=O)C(=O)O)cc(C)c1Oc1ccc(O)c2c1CCC2`, the call in [1], in test [2], in [3], in test [4], in test [6] and in [7] was inactive. The molecule was called inactive in test [9]. Further, the AC50 in [5] was 156 µM (active).

Regarding `CCCc1cc(=O)[nH]c(=S)[nH]1`, the molecule was called inactive in [1], in test [2], in [3], in test [4], in [5] and in test [7]. The molecule was called inactive in test [9]. Besides, in test [6], the AC50 was 63.9 µM (active).

With `CCCCCCCCCCCCCCCCCC(=O)O`, the call in [1], in test [2], in test [3], in test [4], in [5] and in [6] was inactive. In addition, the molecule was classed as inactive in [7] and in test [9].

Turning to `CC(CO)OC(C)CO` (stereo not drawn) (tested in a mixture with another compound), the call in test [1], in test [2], in [3], in test [4], in test [5] and in test [6] was inactive. For the same molecule, the molecule was called inactive in [7] and in test [9].

In the case of `CCc1c(C(=O)NN2CCCCC2)nn(-c2ccc(Cl)cc2Cl)c1-c1ccc(Br)cc1`, the outcome in test [1], in test [2], in [3], in [6], in test [7] and in [9] was inactive. The figures for the AC50 in test [4] and in [5] were 6.36 µM (active) and 1.91 µM (active), respectively.

Consider `CCCCCCCCCCC`, for which the molecule was classed as inactive in test [1], in [2], in [3], in [4], in [5] and in test [6]. The call in test [7], in test [9] and in test [8] was inactive.

As to `CNCc1cc(F)ccc1Oc1ccc(Cl)c(Cl)c1`, the AC50 in [1] was 103 µM (active). Also, the result in test [2], in test [3], in [4], in [5], in test [6] and in test [7] was inactive. In addition, the outcome in test [9] and in test [8] was inactive.

Regarding `Nc1ccc2c(c1)C(=O)c1ccccc1C2=O`, the molecule was classed as inactive in test [1], in [2], in test [3], in test [4], in [5] and in [6]. Moreover, the outcome in [7] and in [9] was inactive.

As for `CCCCCCC(=O)OCC`, the outcome in test [1], in test [2], in test [3], in test [4], in [5] and in test [6] was inactive. For the same molecule, the molecule was called inactive in test [7], in test [9] and in test [8].

Consider `CCCCCCCCCCCCCCCC`, for which the outcome in [1], in [2], in [3], in test [4], in test [5] and in [6] was inactive. Further, the molecule was classed as inactive in test [7] and in test [8].

On to `Cc1c(C(=O)O)c(O)cc2c1C(=O)c1c(O)c([C@@H]3O[C@H](CO)[C@@H](O)[C@H](O)[C@H]3O)c(O)c(O)c1C2=O`, for which the molecule was called inactive in test [1], in test [2], in [3], in test [4], in test [5] and in test [6]. Moreover, the molecule was called inactive in [7], in test [9] and in test [8].

With `CN1CCN(Cc2cc(-c3ccc4[nH]c(=O)oc4c3)co2)[C@@H](c2ccc(F)cc2)C1`, the molecule was called inactive in test [1], in [3], in test [4], in [6], in test [7] and in [9]. Moreover, the AC50 in [2] is 33 µM (active); in test [5], 56.5 µM (active).
